Compound activity as filed in PubChem.
Pin1 inhibitor – blocks the human prolyl isomerase Pin1. Q13526. Pin1 FP peptide displacement, HiFluor488, 10 min. Potency, µM (doses to about 115 µM), without a hit: at the highest dose activity, negative = inhibition, usual class: inhibitors. 0.009% of 390,000 active. AID 504891; active = well fitted inhibition curve with a large enough effect in the polarisation, with a control signal flat, not every such curve was filed as active; inconclusive = small, poorly fitted or top-dose-only effect, or effect the other way, or a change in a side signal; inactive = no such curve, though single readings can be large or run the other way; the % refers to the polarisation; note: % is set by controls: 0 for no effect and ±100 for the full control effect
Target sequence (Q13526 whole entry, looked up): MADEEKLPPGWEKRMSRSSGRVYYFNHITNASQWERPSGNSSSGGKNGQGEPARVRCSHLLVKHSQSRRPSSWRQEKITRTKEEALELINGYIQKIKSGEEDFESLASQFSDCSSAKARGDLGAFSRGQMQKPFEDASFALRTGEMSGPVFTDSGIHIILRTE
GLS inh – blocks human kidney-isoform glutaminase activity; O94925; GLS enzymatic activity, qHTS titration; Potency, µM (series often up to 45.5 µM), inactives show at the highest dose activity change, negative = inhibition, actives largely listed as inhibitors; 0.21% of 410,000 active; AID 624170; note: % is set by controls: 0 for no effect and ±100 for the full control effect
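hKGA; 45 mM KH2PO4 pH 8.2 + 0.02% Tween-20; cpd via pin tool; 1 mM Gln soln; GluOx/HRP/Amplex Red; RT 30 min; fluor. t0 & final.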
Chronic BCR inh – inhibitors of chronic active B-cell receptor signaling | ABC-DLBCL IkBa-CBG/CBR reporter, luminescence ratio, 4 h | Potency, µM (series often up to 46.1 µM), for the others: at the top dose activity change, negative = inhibition, most hits filed as inhibitors | 0.05% of 340,000 active; active = well fitted inhibition curve with a large enough effect in the signal ratio, with a control signal flat, not every such curve was filed as active; inconclusive = small, poorly fitted or top-dose-only effect, or effect the other way, or a change in a side signal; the % refers to the signal ratio;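 note: plate controls were basal doxycycline-induced cells for no effect and cells given 10 µM MG132 for full effect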
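Cell line TMD8 (human ABC DLBCL), stably expressing tet-inducible CBG68-IkBa fusion and CBR; IMDM/0.5% FBS; cpd up to 46 uM; dox induction, 4 h, 37C/5% CO2; dual luminescence; green/red ratio; MG132 control.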
PGK inhibitor – inhibitors of T. brucei phosphoglycerate kinase | P07378 | PGK/GAPDH coupled, Kinase-Glo luminescence, 60 min | Potency, µM (doses to about 57.5 µM), without a hit: top-dose activity change, negative = inhibition, most hits filed as inhibitors | 0.043% of 380,000 active; note: % is set by controls: 0 for no effect and ±100 for the full control effect; nearly all actives have a fitted effect of over 60% in size
Target sequence (P07378 whole entry, looked up): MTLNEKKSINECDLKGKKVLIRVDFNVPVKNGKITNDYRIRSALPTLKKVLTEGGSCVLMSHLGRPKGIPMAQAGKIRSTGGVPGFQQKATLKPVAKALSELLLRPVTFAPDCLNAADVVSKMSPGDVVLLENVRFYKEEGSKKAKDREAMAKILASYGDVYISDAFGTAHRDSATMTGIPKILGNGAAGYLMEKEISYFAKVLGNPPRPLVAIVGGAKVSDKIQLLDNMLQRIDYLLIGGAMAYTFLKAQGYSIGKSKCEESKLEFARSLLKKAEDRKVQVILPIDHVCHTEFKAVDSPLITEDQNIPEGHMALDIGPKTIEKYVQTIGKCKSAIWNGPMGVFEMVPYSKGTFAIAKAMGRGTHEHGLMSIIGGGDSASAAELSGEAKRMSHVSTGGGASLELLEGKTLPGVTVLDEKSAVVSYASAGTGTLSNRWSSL
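Luminescent ATP detection (Kinase-Glo Plus) follows a 60-minute room-temperature incubation, with wells lacking PGK as controls. Buffer: 100 mM TEA (pH 7.6), 5 mM MgCl2, 0.01% Tween-20. Coupling enzyme GAPDH (100 nM final) supplies unstable 1,3-BPG in-well.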
Tb PFK inh-1 – blocks T. brucei phosphofructokinase. Potency, µM (top dose mostly 57.5 µM), inactives show at the highest dose activity, negative = inhibition, usual class: inhibitors. 0.17% of 330,000 active. T. brucei PFK, ADP-Glo luminescence. O15648;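 note: 0% = uninhibited 1x PFK enzyme wells and -100% = no-enzyme wells; nearly all actives have a fitted effect of over 60% in size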
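1.25 nM PFK with 0.5 mM F6P and 0.1 mM ATP in 0.1 M TEA pH 8.0, 5 mM MgCl2, incubated 45 min at room temperature; ADP measured by ADP-Glo luminescence; compounds titrated up to 57 uM.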
B2AR arrestin – recruits beta-arrestin to the human beta2-adrenergic receptor | P07550 | Potency, µM (top dose mostly 46.1 µM), for the others: at the highest dose activation, usual class: activators | beta-arrestin recruitment to beta2AR, cell-based reporter | 0.02% of 330,000 active;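 note: 0% = DMSO controls and full agonism = EC100 isoproterenol or metaproterenol; nearly all actives have a fitted effect of over 65% in size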
Tb PFK KinaseGlo – orthogonal confirmation of T. brucei phosphofructokinase inhibitors. shares compounds with Tb PFK inh-1. Tb PFK enzyme, ATP depletion, Kinase-Glo Plus luminescence. Potency, µM (doses to about 57.5 µM), for the others: at the highest dose inhibition. 47% of 1,100 active. AID 504636; calls by dose curve; note: nearly all actives have a fitted effect of over 60% in size
Tb PFK inh-2 – T. brucei PFK enzyme inhibition, hit validation; AID 504637; Potency, µM (titrated, usually from 57.5 µM), for inactives: at the top dose activity change, negative = inhibition, most hits filed as inhibitors; shares compounds with Tb PFK inh-1; purified T. brucei PFK, ADP-Glo luminescence, 45 min; 41% of 1,100 active;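 note: plate controls were full PFK enzyme control for no effect and no enzyme control for full effect; nearly all actives have a fitted effect of over 60% in size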
Numbers without * were called inactive; i = inactive; ? = inconclusive; . = not tested or not shown; [ ] = remark or other dose. Compounds with a hit are over-represented: about 0.42% of the library has one in this group of screens. Unless noted, calls come from the whole dose curve; as a rule, active = well fitted curve in the direction sought with a large enough effect; inconclusive = small, poorly fitted or top-dose-only effect, or another doubt; inactive = no such curve, though single readings can be large; an effect the other way counts as inactive or inconclusive. Potency is the fitted concentration of half-maximal effect.

SMILES | Pin1 inhibitor | GLS inh | Chronic BCR inh | PGK inhibitor | Tb PFK inh-1 | B2AR arrestin | Tb PFK KinaseGlo | Tb PFK inh-2
CC(Cc1ccccc1)NC(=O)Cc1ccc([N+](=O)[O-])cc1 (configuration not stated) | -0.6% | 1.6% | 4.2% | -2.5% | ? | -0.4% | . | .
O=[N+]([O-])c1ccc(NCc2ccc3c(c2)OCO3)cc1 | 0.4% | 3.9% | -0.4% | -9.0% | 6.01µM* | -0.1% | 4.78µM* | 12µM*
Cc1nc2ccccc2n1CC(=O)c1ccc(O)c(O)c1 | 2.5% | -1.6% | -4.6% | -10.0% | 30.1µM* | 0.2% | ? | ?
O=C(O)c1ccc(Cl)c(S(=O)(=O)Nc2cccc(C(=O)Nc3cccc(C(F)(F)F)c3)c2)c1 | -12.9% | 1.2% | 2.8% | -3.0% | ? | -1.1% | ? | ?
CS(=O)(=O)N1Cc2ccccc2CC1C(=O)OCC(=O)Nc1ccc2ccccc2c1 (configuration not stated) | 14.6% | -0.7% | 12.9% | -3.8% | ? | -0.6% | ? | -23.2%
N=C1/C(=C/c2ccc(OC(=O)c3ccco3)cc2)C(=O)N=C2SC=CN12 | 26.2% | 9.9% | 5.7% | 4.3% | 5.0% | -0.3% | . | .
C=CCNC(=S)NNC(=O)c1cccn(Cc2ccc(Cl)c(Cl)c2)c1=O | 6.9% | -26.4% | ? | -1.3% | 8.49µM* | 0.2% | 8.49µM* | 10.7µM*
CNC(=S)NNC(=O)c1cccn(Cc2ccc(Cl)c(Cl)c2)c1=O | 3.1% | ? | ? | 0.7% | 8.49µM* | -0.6% | 2.69µM* | 8.49µM*
Cc1c(C(=O)Nc2nc(-c3ccccn3)cs2)oc2ccccc12 | -1.8% | -0.4% | 9.4% | -0.4% | ? | -0.2% | 19µM* | 30.1µM*
CCc1ccc(CNC(=O)C2CCN(C(=O)c3ccc(-n4c(C)cc5ccccc54)s3)CC2)cc1 | 24.5% | 13.0% | . | i | . | . | . | .
CN1C(=S)SC(N(O)C(=O)Nc2ccc(Cl)c(Cl)c2)C1(C)C (configuration not stated) | 1.1% | 0.2% | -0.3% | -6.9% | ? | -1.1% | ? | ?
Cc1ccc(S(=O)(=O)N(CC(=O)NCCSc2ccc(Cl)cc2)c2ccccc2C)cc1 | 66.0% | -8.8% | . | -6.0% | . | . | . | .
CCn1cc(C(=O)NCCc2ccc(OC)c(OC)c2)c(=O)c2cc(S(=O)(=O)N(C)C3CCCCC3)ccc21 | 19.2% | 5.5% | . | -9.6% | . | . | . | .
CCN(CC)CCOC(=O)c1ccc(N=Cc2c(O)[nH]c(=O)[nH]c2=O)cc1 | ? | 13.8% | ? | -6.4% | -3.0% | 0.2% | . | .
CCC(=O)Nc1ccc(F)c(Cl)c1 | 3.8% | 2.0% | 9.9% | 0.4% | 30.1µM* | 2.3% | ? | ?
Cc1n[nH]c(C)c1CCN | -2.9% | 31.6% | -3.2% | -2.2% | 4.2% | -0.2% | . | .
O=C(CSc1nc(-c2ccc(F)cc2)nc2c1Cc1ccccc1O2)Nc1cccc(C(=O)O)c1 | ? | -23.9% | -9.2% | ? | ? | 0.2% | ? | ?
O=C(Cn1cnc([N+](=O)[O-])c1)Nc1ccc(F)c(Cl)c1 | -0.7% | 4.3% | ? | 4.5% | 23.9µM* | -0.4% | 7.57µM* | 10.7µM*
COC(=O)CSc1cc([N+](=O)[O-])cc2c1c(C1OCCO1)nn2-c1ccccc1 | ? | -2.5% | 0.2% | -2.3% | 2.3% | -1.2% | . | .
N#Cc1cc2c(nc1SCC(=O)Nc1cccc(F)c1)C1CCN2CC1 | -0.1% | 8.8% | . | 2.4% | . | . | . | .
CN1C(=O)NC(=O)/C(=C\C=C\c2ccccc2[N+](=O)[O-])C1=O | -6.8% | 1.8% | ? | -6.1% | ? | 6.4% | 2.5% | ?
COc1ccc(N2CCN(Cc3nc(-c4ccccc4)no3)CC2)cc1 | 0.4% | 5.2% | 13.3% | -7.0% | 23.9µM* | 0.2% | 4.2% | 3.0%
